# The whole screen tested about 13,000 compounds, of which about 3,200 (25%) showed an effect of 50% or more. Some of the results follow.
# System: P. falciparum stage V gametocytes
# Parameters: BacTiter-Glo ATP luminescence viability of purified stage V gametocytes in 384-well plates, per cent inhibition versus DMSO
# Conditions: 48 h, 5 µM; inhibitor
row,SMILES,% Inhibition [%]
1,Nc1ncc(-c2ccc(NC(=O)Nc3cc(C(F)(F)F)ccc3F)cc2)c(N)n1 [TCMDC-133420],7.471
2,Cc1nn(C)cc1C(C)Nc1nncc(-c2ccc(C(F)(F)F)cc2)n1 (stereo not drawn) [TCMDC-124694],-19.2
3,CCCC(C)N(Cc1ccc(C(C)(C)C)cc1)C(=O)c1cccc(OC)c1 (stereo not drawn) [TCMDC-139783],-10.58
4,CCCNCc1ccc(-c2ccc(CN(Cc3cnc(C)cn3)C(=O)c3nn(-c4ccccc4)nc3C)cc2)nc1 [TCMDC-141548],27.98
5,Oc1cccc(Nc2nc(NCc3ccco3)c3ccccc3n2)c1 [TCMDC-124014],8.731
6,CN1CCN(c2ccc(CNc3ccc4ncc(-c5cccc(OC(F)(F)F)c5)n4n3)cc2)CC1 [TCMDC-136690],11.23
7,O=C(/C=C/c1ccc(Cl)c(Cl)c1)NCCCCCCN1CCCN(C(=O)Nc2cc(F)cc(F)c2)CC1 [TCMDC-135941],5.109
8,CCn1c(-c2nonc2N)nc2c(-c3cccc(NC(=O)Nc4ccccc4OC)c3)ncc(OCCCN)c21 [TCMDC-136190],111.9
9,O=C(CC1CCCC1)Nc1ccc2c(c1)CCC2 [TCMDC-124327],8.334
10,Cc1cc(NCCc2ccccc2)nc(/N=C(\N)Nc2ccc(Cl)cc2)n1 [TCMDC-131843],52.3
11,COc1ccc(C2CC(c3cccs3)=NN2C(=O)COc2cccc3c2CCCC3O)cc1OC (stereo not drawn) [TCMDC-125033],11.22
12,Cc1cccc2[nH]c(-c3ccc(-c4cccc(CNCCCNS(C)(=O)=O)c4)cc3)nc12 [TCMDC-133082],-3.877
13,Cc1ccc(F)c(CN2CCC(N3CC(c4ccccc4)(c4ccccc4)OC3=O)CC2)c1Cl [TCMDC-136067],-42.69
14,COc1cc(OC)cc(-c2nn(-c3ccc([N+](=O)[O-])cc3Cl)c(=S)n2Cc2ccco2)c1 [TCMDC-135128],93.16
15,Cc1ccc(-c2cc(C(=O)Nc3ccc(S(=O)(=O)N4CCOCC4)cc3)[nH]n2)c(O)c1C [TCMDC-124306],74.46
16,CC(C)c1ccc(C(NC(=O)C2CCCCC2)c2ccc3cccnc3c2O)cc1 (stereo not drawn) [TCMDC-125560],15.44
17,CCCNC(=O)c1cncc(-c2ccc(CNC(CC)c3ccccc3)cc2)c1 (stereo not drawn) [TCMDC-134238],-1.576
18,COCC(=O)N(Cc1ccccc1-c1cccc(CNCc2ccc3c(c2)OCO3)c1)C1CCN(Cc2ccccc2)CC1 [TCMDC-140535],7.259
19,CC(C)CNCc1ccc(-c2ccccc2CN(C(=O)NCCc2ccccc2)C2CCN(Cc3ccccc3)CC2)cc1 [TCMDC-140609],78.77
20,CC(C)c1ccc2oc(-c3ccc(NC(=O)c4ccc([N+](=O)[O-])o4)cc3)nc2c1 [TCMDC-124010],79.92
21,CCCNC[C@@H](O)[C@H](Cc1ccccc1)NC(=O)c1cc(NCC)cc(N2CCCCS2(=O)=O)c1 [TCMDC-135269],19.71
22,COc1ccc(Cc2cnc3nc(N)nc(N)c3c2C)cc1 [TCMDC-137704],42.37
23,O=C(/C=C/c1ccc(Cl)c(Cl)c1)NCCCCCN1CC[C@H](NC(=O)c2ccc3c(c2)OCO3)C1 [TCMDC-139563],17.23
24,N=c1n(Cc2ccccc2)c2ccccc2n1CC(O)c1ccc(Cl)cc1 (stereo not drawn) [TCMDC-124078],66.41
25,CCc1c[nH]c2c(N3CCCC3=O)cc(C(=O)N[C@@H](Cc3ccccc3)[C@H](O)CNC(C)(C)c3cccc(C(F)(F)F)c3)cc12 [TCMDC-134402],2.989
26,CC(C)(C)OC(=O)N1CCN(c2ccccc2NC(=O)c2cccc(C(F)(F)F)c2Oc2ccc(F)cc2)CC1 [TCMDC-140951],-16.31

row,SMILES,% Inhibition [%]
1,Cc1ccc(Cn2nc(Cl)c(N3CCCNCC3)cc2=O)cc1NC(=O)Nc1ccc(-c2ccccc2)cc1 [TCMDC-141697],91.1
2,COC(=O)/C=C/c1ccc(CC(C)NCC(O)c2cccc(Br)c2)cc1 (stereo not drawn) [TCMDC-131443],13.24
3,C=C(C)CSc1nc2c(c(=O)n1CCc1ccccc1)C1(CCCC1)Cc1ccccc1-2 [TCMDC-123892],66.35
4,Cc1cc(NN=Cc2ccccc2Cl)c2ccccc2n1 [TCMDC-142059],-35.38
5,O=C(/C=C/c1cccc2ccccc12)NCCCCCN1CCC(c2c[nH]c3ccccc23)CC1 [TCMDC-139208],101.3
6,O=C(/C=C/c1ccc(Cl)c(Cl)c1)NCCCCCN1CCCN(C(=O)Nc2cc(F)cc(F)c2)CC1 [TCMDC-135751],-53.24
7,O=C(CCCCCc1ccccc1)NC1CCC(CN2CCC(c3c[nH]c4ccccc34)CC2)CC1 (stereo not drawn) [TCMDC-139952],95.36
8,CS(=O)(=O)c1ccc2nc(-c3cc(-c4cccc(F)c4)cnc3N)[nH]c2c1 [TCMDC-133134],32.71
9,O=C(NCc1cccs1)[C@H](Cc1ccccc1)Nc1ccnc(NCCc2ccc(F)cc2)n1 [TCMDC-134825],42.49
10,CS(=O)(=O)c1ccc(CNCc2ccc(-c3cccc(-c4nc5ccc(C(F)(F)F)cc5[nH]4)c3)cc2)cc1 [TCMDC-132897],17.9
11,CC(C)CCNC(=O)C1Cc2c([nH]c3ccc(Br)cc23)C2(CCN(Cc3ccccc3)CC2)N1 (stereo not drawn) [TCMDC-141178],102.8
12,COc1cccc(-c2nn(C)c3sc(C(=O)NCCN(C)Cc4ccccc4)cc23)c1 [TCMDC-123583],-8.796
13,CN1CCN(CCCN(Cc2csc(-c3ccc(CNCc4ccccc4)cc3)n2)S(=O)(=O)c2ccccc2Cl)CC1 [TCMDC-141603],99.67
14,COc1ccccc1-c1csc(C(=O)NC2CCCCN(Cc3ccc(C(C)(C)C)cc3)C2)c1 (stereo not drawn) [TCMDC-134516],70.05
15,CN1CCN(c2cc3c(Nc4ccc5c(cnn5Cc5ccccc5)c4)ncnc3cn2)CC1 [TCMDC-137767],5.484
16,Fc1ccc(-c2oc(C3CCN(CCc4ccc(-c5nc(=S)o[nH]5)cc4)CC3)nc2COCC(F)(F)F)cc1 [TCMDC-138124],11.59
17,CCN(c1cc(C)nc(Nc2ccc(Cl)cc2)n1)[C@H]1CCN(Cc2ccccc2)C1 [TCMDC-132205],-28.73
18,O=C(COc1ccc(Cl)c(Cl)c1)NCCCCCN1CCCN(C(=O)Nc2ccc(Cl)c(Cl)c2)CC1 [TCMDC-136292],72.04
19,CC(C)CCN1CCC(Oc2ccc(NC(=O)c3ccc(F)cc3)cc2Cl)CC1 [TCMDC-133978],33.54
20,CN(C)C(CNC(=O)c1cc(-c2ccncc2)c(-c2ccc(NC(=O)Nc3cccc(Cl)c3)cc2)o1)c1ccccc1 (stereo not drawn) [TCMDC-135781],-15.22
21,C=CCc1c(C(=O)NCC23CC4CC(CC(C4)C2)C3)[nH]c2ccccc2c1=O [TCMDC-136371],-9.366
22,CC(CN1CCN(C)CC1)C(=O)Nc1ccc(-c2cccc(-c3nc4ccc(F)cc4[nH]3)c2)cc1 (stereo not drawn) [TCMDC-137143],97.96
23,O=C(N[C@@H](Cc1ccccc1)C(=O)NC1CCCc2ccccc21)c1ccc(O)c(-c2cccc(C(F)(F)F)c2)c1 (stereo partly drawn) [TCMDC-140820],23.49
24,CN1CCc2cc(I)c(O)cc2C1Cc1ccccc1Cl (stereo not drawn) [TCMDC-137321],-44.87
25,CC(C)c1cccc(C(NC(=O)[C@H]2Cc3ccccc3CN2C(=O)c2cccc(N3CCOCC3)c2)C2CCCC2)c1 (stereo partly drawn) [TCMDC-138264],2.743
